Assay [1] can be described thus: binders of probe aFSTL3 on microarray, primary screen, stem cell growth factor project, biochemical, small-molecule microarray, fluorescence 635/667 (AID 1064).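 Further: measures binding of the biotinylated anti-FSTL3 antibody to printed compounds.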 As to conditions: higher = more signal.
Assay [2] can be described thus: binders from COS7 lysate, DM2A8 probe, primary screen, torsin A project, cell lysate, small-molecule microarray, fluorescence 635/667 (AID 1065). Particulars: higher = more signal, COS7 lysate expressing mutant human TOR1A.
The nature of assay [3]: binders of probe aFGF2 on microarray, primary screen, stem cell growth factor project, biochemical, small-molecule microarray, fluorescence 635/667 (AID 1067).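 Further: measures binding of biotinylated aFGF2 protein to printed compounds on slides; z-score merges feature fluorescence and signal-to-noise across triplicate slides.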 Particulars: higher = more signal.
Assay [4] is described as follows: binders of probe aFGF10 on microarray, primary screen, stem cell growth factor project, biochemical, small-molecule microarray, fluorescence 635/667 (AID 1071).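 Further: score merges 667 nm spot intensity and signal to noise from triplicate slides.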 Particulars: higher = more signal.
For assay [5], the target named is Neurogenic locus notch homolog protein 2 (Homo sapiens) (UniProt Q04721). Description: Notch2 binders on small-molecule microarrays, primary screen, biochemical, small-molecule microarray, 635 nm fluorescence, stem cell growth factors (AID 1073). Particulars: Notch2 binding, higher = more signal.
Chain of Neurogenic locus notch homolog protein 2 (Homo sapiens) (Q04721 whole entry, looked up, canonical isoform): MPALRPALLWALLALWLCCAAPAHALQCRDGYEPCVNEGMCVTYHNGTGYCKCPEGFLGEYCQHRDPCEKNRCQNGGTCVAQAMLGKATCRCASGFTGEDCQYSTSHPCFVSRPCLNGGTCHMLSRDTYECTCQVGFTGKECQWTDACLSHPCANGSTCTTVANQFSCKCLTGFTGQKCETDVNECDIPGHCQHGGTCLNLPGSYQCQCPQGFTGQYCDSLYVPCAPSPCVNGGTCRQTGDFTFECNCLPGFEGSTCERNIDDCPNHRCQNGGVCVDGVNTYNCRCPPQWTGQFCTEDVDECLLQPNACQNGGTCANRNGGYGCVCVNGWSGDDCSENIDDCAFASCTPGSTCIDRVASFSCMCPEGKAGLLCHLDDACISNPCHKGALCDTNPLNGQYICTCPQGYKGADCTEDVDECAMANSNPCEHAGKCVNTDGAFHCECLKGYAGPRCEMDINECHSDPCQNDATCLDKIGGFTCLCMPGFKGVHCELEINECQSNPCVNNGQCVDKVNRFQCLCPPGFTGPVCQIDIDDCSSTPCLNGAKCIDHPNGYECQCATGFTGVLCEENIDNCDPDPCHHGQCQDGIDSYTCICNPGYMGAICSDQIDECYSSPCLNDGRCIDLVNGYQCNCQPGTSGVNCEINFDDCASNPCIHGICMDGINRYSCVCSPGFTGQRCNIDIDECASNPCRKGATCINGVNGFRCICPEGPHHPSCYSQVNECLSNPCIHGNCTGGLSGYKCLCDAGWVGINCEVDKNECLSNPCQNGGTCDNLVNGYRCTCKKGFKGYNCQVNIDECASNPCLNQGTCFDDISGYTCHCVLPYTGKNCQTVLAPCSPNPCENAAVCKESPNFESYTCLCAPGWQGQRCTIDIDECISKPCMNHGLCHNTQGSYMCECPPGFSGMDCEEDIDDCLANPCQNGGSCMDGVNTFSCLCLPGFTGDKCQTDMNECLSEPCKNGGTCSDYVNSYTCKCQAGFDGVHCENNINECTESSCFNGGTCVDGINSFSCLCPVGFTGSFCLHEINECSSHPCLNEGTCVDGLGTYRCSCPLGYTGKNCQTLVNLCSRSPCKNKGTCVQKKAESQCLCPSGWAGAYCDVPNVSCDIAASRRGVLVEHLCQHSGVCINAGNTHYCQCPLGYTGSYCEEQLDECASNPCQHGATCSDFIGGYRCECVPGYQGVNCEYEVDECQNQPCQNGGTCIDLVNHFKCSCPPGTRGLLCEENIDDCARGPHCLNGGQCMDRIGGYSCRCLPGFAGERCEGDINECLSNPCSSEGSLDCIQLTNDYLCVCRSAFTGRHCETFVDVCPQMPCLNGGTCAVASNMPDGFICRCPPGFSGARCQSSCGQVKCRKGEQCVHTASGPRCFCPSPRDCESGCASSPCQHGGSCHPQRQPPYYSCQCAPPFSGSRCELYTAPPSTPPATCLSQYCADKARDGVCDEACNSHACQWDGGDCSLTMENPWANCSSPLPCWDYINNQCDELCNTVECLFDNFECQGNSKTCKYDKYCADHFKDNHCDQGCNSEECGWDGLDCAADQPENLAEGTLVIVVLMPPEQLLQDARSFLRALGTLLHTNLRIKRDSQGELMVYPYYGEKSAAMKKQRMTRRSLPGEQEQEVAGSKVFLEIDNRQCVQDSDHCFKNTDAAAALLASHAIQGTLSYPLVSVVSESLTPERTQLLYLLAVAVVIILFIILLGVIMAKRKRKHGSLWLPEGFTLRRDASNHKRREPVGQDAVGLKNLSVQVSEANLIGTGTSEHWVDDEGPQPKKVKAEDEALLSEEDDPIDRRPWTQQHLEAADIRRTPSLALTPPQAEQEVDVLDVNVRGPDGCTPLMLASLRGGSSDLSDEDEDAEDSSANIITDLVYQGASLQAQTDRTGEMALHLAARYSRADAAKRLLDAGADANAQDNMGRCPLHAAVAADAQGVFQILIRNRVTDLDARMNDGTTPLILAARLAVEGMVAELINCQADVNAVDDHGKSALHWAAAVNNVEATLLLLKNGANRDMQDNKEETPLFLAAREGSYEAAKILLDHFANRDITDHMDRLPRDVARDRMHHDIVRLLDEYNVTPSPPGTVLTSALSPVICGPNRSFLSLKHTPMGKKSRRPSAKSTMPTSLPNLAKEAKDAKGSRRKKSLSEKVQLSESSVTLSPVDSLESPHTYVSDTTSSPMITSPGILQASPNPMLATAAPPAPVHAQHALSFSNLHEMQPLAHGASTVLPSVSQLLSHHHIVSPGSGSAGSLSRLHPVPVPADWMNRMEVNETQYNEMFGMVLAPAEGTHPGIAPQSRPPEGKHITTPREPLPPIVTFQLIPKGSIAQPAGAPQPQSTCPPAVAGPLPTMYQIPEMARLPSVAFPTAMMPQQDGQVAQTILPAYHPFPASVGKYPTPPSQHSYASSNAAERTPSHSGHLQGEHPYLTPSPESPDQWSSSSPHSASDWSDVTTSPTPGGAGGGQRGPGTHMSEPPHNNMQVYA
Assay [6] has as its target Pro-neuregulin-1, membrane-bound isoform (Homo sapiens) (UniProt Q02297). Description: NRG1 binders on small-molecule microarrays, primary screen, psychiatric disease protein project, biochemical, small-molecule microarray, fluorescence 635/667 (AID 1075).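 Further: score combines 667 nm spot fluorescence with signal to noise.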 As to conditions: NRG1 binding, 635 nm fluorescence, higher = more signal.
Assay [7] has as its system Neuregulin-1 EGF-like domain. As to the kind of experiment: binders of neuregulin-1 EGF-like domain, primary screen, biochemical, small-molecule microarray, 635 nm fluorescence (AID 1081).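 Further: binding of the protein to compounds printed on small-molecule microarray slides.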 Particulars: small-molecule microarray binding, higher = more signal.
Assay [8] in a line: FRG1 promoter luciferase signal modulators, primary screen, FRG1 inhibition for FSHD, cell-based, C2C12 myotubes, firefly/Renilla luciferase, luminescence (AID 1084). As to conditions: higher = more signal, called active from +8 up or from −8 down.
The nature of assay [9]: binders of probe aFST on microarray, primary screen, stem cell growth factor project, biochemical, small-molecule microarray, fluorescence 635/667 (AID 1086).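 Further: score merges 667 nm fluorescence with signal-to-noise of each printed compound spot.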 Particulars: higher = more signal.
The nature of assay [10]: binders of probe aHhip on microarray, primary screen, stem cell growth factor project, biochemical, small-molecule microarray, fluorescence 635/667 (AID 1087).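 Further: score merges spot fluorescence at 667nm with spot signal to noise ratio.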 Particulars: higher = more signal.

Activity calls are given as the source filed them.

Chain of Pro-neuregulin-1, membrane-bound isoform (Homo sapiens) (Q02297 whole entry, looked up, the tested form may be a part, canonical isoform): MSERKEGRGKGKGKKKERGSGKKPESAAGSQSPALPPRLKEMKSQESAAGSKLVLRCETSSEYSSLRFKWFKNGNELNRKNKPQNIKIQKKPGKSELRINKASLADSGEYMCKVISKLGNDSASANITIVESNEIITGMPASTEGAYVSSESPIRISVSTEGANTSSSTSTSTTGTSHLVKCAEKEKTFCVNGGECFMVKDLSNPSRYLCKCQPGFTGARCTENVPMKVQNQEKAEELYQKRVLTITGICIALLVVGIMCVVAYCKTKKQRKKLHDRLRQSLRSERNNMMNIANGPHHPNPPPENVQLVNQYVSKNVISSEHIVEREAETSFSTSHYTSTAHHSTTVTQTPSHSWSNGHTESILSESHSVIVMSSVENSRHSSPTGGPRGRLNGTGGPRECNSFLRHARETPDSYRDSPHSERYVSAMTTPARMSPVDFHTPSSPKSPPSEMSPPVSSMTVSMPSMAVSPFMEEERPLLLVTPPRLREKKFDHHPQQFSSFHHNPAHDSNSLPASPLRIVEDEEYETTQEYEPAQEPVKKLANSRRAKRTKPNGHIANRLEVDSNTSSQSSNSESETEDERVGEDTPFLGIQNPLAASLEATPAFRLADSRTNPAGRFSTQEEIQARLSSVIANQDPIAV

With `COc1ccc([Si](C)(C)[C@@H]2[C@@H](CC(=O)N3Cc4ccccc4C[C@H]3CO)O[C@]3(C(=O)N(c4ccccc4)c4ccccc43)[C@H]2C)cc1`, the composite z-score in assay [1] was determined as 0.485; in [2], 1.02; in assay [3], 0.411; in [4] it was 0.934; in assay [5], 0.627; in assay [6], 2.35. Also, the composite z-score in assay [7] is 1.16; in assay [9], 1.43; in assay [10], 0.433. Further, in assay [8], the z-score is -3.5 (inactive).
For `O=C1O[C@H](c2ccccc2)[C@H](c2ccccc2)N2[C@H]1[C@@H](C(=O)O)[C@]1(C(=O)Nc3ccc(C#CC4(O)CCCCCC4)cc31)[C@H]2c1ccc(O)cc1`, the composite z-score in assay [1] is -0.252; in [2], 0.128; in [3] it was -0.166; in assay [4], 0.439; in assay [5], -0.0475; in assay [6] it was 1.28. Further, the composite z-score is 0.866 in assay [7], -0.247 in assay [9] and -0.134 in [10]. In addition, the z-score in assay [8] was -0.278 (inactive).
As to `C=C(/C(=C/C[C@@H](OC(C)=O)c1ccc(CO)o1)c1cc(C(=O)OC)ccc1OC)C(C)C`, the composite z-score in assay [1] was -0.245; in assay [2], -0.02; in assay [3] it was -0.076; in assay [4] it was 0.938; in [5], 1.18; in assay [6], 1.18. For the same compound, the values for the composite z-score in assay [7], in assay [9] and in [10] were 1.21, -0.0417 and -0.0618, respectively. Further, the z-score in assay [8] was -0.0698 (inactive).
On to `CC(C)[C@H]1NC(=O)[C@@]23C(=O)N[C@@H](Cc4ccccc4)C2[C@H](C)[C@@]2(C)O[C@H]2C3/C=C/C/C=C\CNC(=O)[C@H](Cc2ccccc2)NC1=O` (stereo not given in full), for which the composite z-score was -0.264 in [1]; 0.425 in assay [2]; -0.0462 in assay [3]; 1.01 in assay [4]; 0.878 in [5]; 0.781 in [6]. Also, the composite z-score in assay [7] is 0.957; in assay [9] it was 0.353; in assay [10], 0.235. The z-score in [8] was 0.304 (inactive).
Turning to `CCOC(=O)C1=C[C@@H](c2ccccc2)N(S(=O)(=O)c2ccc(C)cc2)[C@H]1c1ccccc1`, the composite z-score was 0.119 in [1]; -0.137 in assay [2]; -0.0659 in assay [3]; 0.21 in [4]; 0.917 in [5]; 0.442 in assay [6]. Further, the composite z-score in assay [7] was 0.296; in [9] it was 0.171; in assay [10] it was -0.0994. Besides, the z-score in assay [8] is -0.401 (inactive).
In the case of `Cc1ccc(N2C(=O)c3ccccc3[C@](C)(C(=O)NCc3ccccc3)[C@@H]2c2ccc(CO)cc2)nc1`, the composite z-score is 0.625 in assay [1]; 0.0083 in assay [2]; 0.0898 in assay [3]; -0.369 in assay [4]; -0.378 in assay [5]; 0.64 in assay [6]. The figures for the composite z-score in assay [7], in assay [9] and in assay [10] were 0.635, 0.0665 and 1.07, respectively. In addition, the z-score in assay [8] was 0.101 (inactive).
With `COCC1=C2[C@@H](CCc3ccccc3)OB(O)C[C@@H]2[C@@H]2C(=O)N(C)C(=O)[C@@H]2C1`, the composite z-score is -0.136 in assay [1]; 0.0288 in assay [2]; -0.164 in assay [3]; 0.511 in assay [4]; 0.21 in [5]; -0.295 in [6]. For the same compound, the values for the composite z-score in assay [7], in assay [9] and in assay [10] were 0.843, -0.0464 and -0.0618, respectively. In [8], the z-score was -3.25 (inactive).
Regarding `NCCCCCNC(=O)[C@H]1C[C@H]2C(=O)N[C@@H](Cc3ccccc3)C(=O)N2[C@H]1c1ccc(O)cc1`, the composite z-score in assay [1] was 2.14; in [2], -0.045; in assay [3], 0.175; in assay [4], 0.199; in assay [5], 0.685; in [6], 1.73. In addition, the composite z-score in [7] came to 0.573; in assay [9], 1.46; in [10] it was 0.883. Moreover, the z-score in assay [8] was 0.902 (inactive).
For `CC(C)[Si]1(C(C)C)OCc2cc(-c3ccc(-c4ccc(Cl)c(Cl)c4)o3)nc(CCc3ccccc3)c21`, the composite z-score in assay [1] is 0.0051; in assay [2] it was -0.217; in assay [3], -0.0332; in assay [4], -0.175; in assay [5], -0.412; in assay [6], 0.572. Also, the composite z-score in assay [7] is 0.261; in assay [9], -0.0731; in [10], -0.201. Besides, in assay [8], the z-score was 0.999 (inactive).
Turning to `Cc1ccc(S[C@]2(C(=O)NCc3ccccc3)CC(=O)N(Cc3cc(C(F)(F)F)cc(C(F)(F)F)c3)[C@@H]2c2ccc(CO)cc2I)cc1`, the composite z-score in [1] was 0.436; in assay [2], -0.3; in assay [3] it was -0.0767; in assay [4] it was -1.03; in [5] it was -1.44; in assay [6], 1.11. The composite z-score in [7] was 0.623; in assay [9], -0.292; in assay [10], -0.132. Also, the z-score in [8] was -0.452 (inactive).
Regarding `C=C[C@H](C)[C@H](OC(=O)Nc1ccc(OC)cc1)c1ccc(OCCO)cc1`, the composite z-score in assay [1] was 0.284; in assay [2] it was -0.294; in [3], -0.181; in assay [4], -1.65; in assay [5], -1.34; in assay [6] it was -0.154. Further, the composite z-score is 0.834 in assay [7], -0.635 in assay [9] and -0.0173 in assay [10]. In assay [8], the z-score was 3.14 (inactive).
In the case of `COCCCNC(=O)[C@@]1(c2ccc([N+](=O)[O-])cc2)CC(=O)N(C(C)C)[C@@H]1c1ccc(CO)cc1`, the composite z-score in assay [1] was 0.135; in assay [2], -0.169; in [3] it was -0.059; in assay [4] it was -0.0621; in [5], -0.588; in assay [6], -0.714. Besides, the composite z-score in assay [7] worked out at 0.539; in [9] it was 0.116; in assay [10], 0.526. The z-score in assay [8] is 0.195 (inactive).
As to `[N-]=[N+]=NC[C@H](Cc1ccccc1)NC(=O)c1ccccc1`, the composite z-score in [1] is -0.259; in assay [2] it was 0.2; in assay [3] it was -0.107; in assay [4], -0.168; in assay [5], -0.0596; in assay [6] it was -0.0451. Besides, the composite z-score in [7] was -0.123; in [9] it was 0.135; in assay [10], -0.0618. In addition, the z-score in [8] is 1.43 (inactive).
As to `O=C1O[C@H](c2ccccc2)[C@H](c2ccccc2)N2[C@H]1[C@@H](C(=O)Nc1nc3ccccc3s1)[C@]1(C(=O)Nc3ccc(C#CC4=CCCCC4)cc31)[C@H]2c1ccc(O)cc1`, the composite z-score in [1] was -0.384; in assay [2] it was 0.255; in assay [3], -0.0281; in [4] it was 0.352; in assay [5], 0.747; in assay [6] it was 1.44. Moreover, the composite z-score was 1.1 in [7], 0.845 in assay [9] and -0.0994 in assay [10]. For the same compound, in assay [8], the z-score is -0.305 (inactive).
For the compound `COCCOC(=O)N1C(=O)[C@@]2(c3cc(C#CCCO)ccc31)[C@H](C(N)=O)[C@H]1C(=O)O[C@H](c3ccccc3)[C@H](c3ccccc3)N1[C@@H]2c1ccc(OCCO)cc1`, the composite z-score in [1] was -0.0241; in assay [2], 0.657; in [3], -0.0202; in assay [4] it was 0.48; in [5], 1.43; in assay [6], 1.1. The composite z-score is 1.17 in assay [7], 0.439 in assay [9] and -0.0994 in assay [10]. Further, the z-score in assay [8] was 0.478 (inactive).
`CO[C@H]1O[C@H](CO)[C@@H](OC(=O)Nc2cccc(F)c2)[C@H](OC(=O)Nc2ccccc2-c2ccccc2)[C@H]1OC(=O)Nc1ccccc1-c1ccccc1`: the composite z-score in [1] is -0.24; in assay [2], 0.368; in assay [3], 0.0591; in assay [4], 0.64; in assay [5], 1.53; in [6] it was 1.72. Moreover, the values for the composite z-score in [7], in assay [9] and in [10] were 1.35, 1.36 and -0.247, respectively. For the same compound, the z-score in assay [8] is 0.322 (inactive).

The values are drawn from PubChem BioAssay.
